# Where “and” joins values, the source holds several entries; their conditions need not be identical. Identical values can stand only once. Out of some 300,000 compounds screened, about 5,400 (1.8%) were called active. Inconclusive results (about 28%) are left out. This excerpt belongs to a sample that is enriched for actives. Values without a mark were called inactive. Calls come from the whole dose curve; tested in HEK293 cells.
# Assay: qHTS for inhibitors of binding or entry into cells for Marburg Virus
# Conditions: Marburg virus pseudotyped entry inhibition, cell reporter; series mostly up to 37.8 µM; activity change, negative = inhibition: at the top concentration
# % is set by controls: 0 for no effect and ±100 for the full control effect; potency is the fitted concentration of half-maximal effect.
SMILES,"activity change, negative = inhibition",Potency
Cc1cc(Nc2ccc(N3CCOCC3)cc2)c2cccc(C)c2n1,–,0.794 µM (active)
CC1=NN(C(=O)CCc2ccccc2O)C(O)(C(F)(F)F)C1 (stereo not given),0.302%,–
CC(NC(=O)COC(=O)c1ccc2ccccc2n1)c1ccccc1 (stereo not given),-0.241%,–
Cc1ccc(-c2nn(-c3ccccc3)cc2/C=N/NC(=O)c2ccc3c(c2)OCO3)cc1,-17.5%,–
COc1ccc(NC(=O)CN2C(=O)C(c3ccccc3)=NC23CCCCCC3)cc1OC,-21.6%,–
CN(CC(=O)Nc1ccc(C(N)=O)cc1)S(=O)(=O)c1ccc2c(c1)OCCO2,8.9% [at 46.1 µM],–
Cc1[nH]c(C)c(S(=O)(=O)N2CCC(C)CC2)c1C(=O)N1CCCC1,8.85% [at 46.1 µM],–
CCCCc1nc2cc(C(=O)N3CCCCC3CCO)ccc2o1 (stereo not given),2.41%,–
O=C(Nc1cc(C(F)(F)F)ccc1Cl)C(=O)N1CCCCC1,10.1%,–
Cc1ccccc1NC(=S)N(CCCN1CCOCC1)Cc1cccs1,18.9%,–
Cc1cc(NC[C@@H]2CCCO2)n2c(nc3ccccc32)c1C#N,1.22% [at 46.1 µM],–
N#CCCN(C(=O)COC(=O)c1ccc2c(c1)OCCO2)c1ccccc1,-14.4% [at 46.1 µM],–
CCc1ccccc1NC(=O)NCCN1CCCCC1,-22.9% [at 46.1 µM],–
Cc1cc(C)cc(NC(=O)CCN2C(=O)c3ccccc3C2=O)c1,-3.01% [at 46.1 µM],–
CCCN(C(=O)CSc1nnc(N)s1)c1c(N)n(Cc2ccccc2)c(=O)[nH]c1=O,-6.1%,–
O=C(c1ccccc1F)N1CCC(c2nc3c(nnn3Cc3cccc(F)c3)c(=O)[nH]2)CC1,-1.86% [at 46.1 µM],–
Cc1cccc(Cn2c(SCCO)nc3c2c(=O)n(C)c(=O)n3C)c1,-9.74%,–
CCOC(=O)c1ccc(N2C(=O)c3[nH]nc(-c4ccccc4)c3C2c2ccc(C(C)C)cc2)cc1 (stereo not given),-0.0996% [at 46.1 µM],–
CC(C)Cn1cnc2c1c(=O)n(CC(=O)NN)c(=O)n2Cc1ccccc1,-7.84% [at 46.1 µM],–
Cc1ccc(/C=C2\CCn3c2nc2cc(C(=O)O)ccc2c3=O)c(C)c1,-23.6% [at 46.1 µM],–
O=C1C2C3C=CC(C3)C2C(=O)N1c1ncc([N+](=O)[O-])s1 (stereo not given),2.32% [at 46.1 µM],–
COc1ccc(C(=O)NC2CC2)cc1OC1CCN(Cc2cnn(C)c2)CC1,21.7%,–

SMILES,"activity change, negative = inhibition",Potency
Cc1nc(CN(C)C(=O)CC2C(=O)NCCN2Cc2ccc(F)cc2)cs1 (stereo not given),0.836%,–
O=C(CN(CC1CCCO1)C(=O)CNS(=O)(=O)c1ccc(Cl)cc1)NCc1ccccc1 (stereo not given),-28.2% [at 46.1 µM],–
O=C(NNC(=O)C(O)c1ccccc1)NC1CCCCC1 (stereo not given),15.9% [at 46.1 µM],–
CCCOC(=O)CSC1=C(C#N)[C@H](c2ccccc2OCC)[C@H](C#N)C(=O)N1,3.94%,–
O=C(Cc1cccc2ccccc12)Nc1ccc2oc(-c3ccccc3)nc2c1,22.7%,–
CC(=O)Nc1ccc(S(=O)(=O)NNC(=O)CCc2ccccc2)cc1,6.74% [at 46.1 µM],–
COc1ccccc1NC(=O)N1CCCC1C(=O)NCc1cccs1 (stereo not given),2.43% [at 46.1 µM],–
Cc1ccc2[nH]cc(CCCN3C(=O)c4ccccc4C3=O)c2c1,–,16.4 µM (active)
COCCn1cnc2c1c(=O)n(Cc1ccc(Br)cc1)c(=O)n2Cc1ccccc1,-16% [at 46.1 µM],–
CCN(CC)CCn1c2ccc(Cl)cc2c2nc(C)sc21,-57.9%,–
CC1(c2ccccc2)NC(=O)N(CC(=O)Nc2cc(Cl)ccc2N2CCOCC2)C1=O (stereo not given),2.18%,–
CC(=O)Nc1ccc(S(=O)(=O)Nc2ccc(N3CCOCC3)c(F)c2)cc1,-4.97%,–
CC[C@H]1CN2CCc3cc(OC)c(OC)cc3[C@@H]2C[C@@H]1C[C@H]1NCCc2cc(OC)c(OC)cc21,–,224 nM (active) and 326 nM (active) and 103 nM (active)
COc1cc(SC)ccc1C(=O)Nc1cc(C)ccn1,–,14.6 µM (active)
CCn1c(C(O)c2cc(OC)ccc2OC)nc2ccccc21 (stereo not given),11.4%,–
COc1ccc(CCNC(=O)c2ccccc2OCc2ccccc2)cc1,-30%,–
C/C=C/c1ccc(OCC(=O)OCC(=O)Nc2c(C)nn(-c3ccccc3)c2C)c(OC)c1,1.47%,–
CCOC(=O)C1CCCN(C(=O)C2CCN(S(=O)(=O)c3ccc(Cl)c(C(F)(F)F)c3)CC2)C1 (stereo not given),-20.9%,–
CCOC(=O)c1ccc(NC(=O)CNC(=O)c2ccco2)cc1,3.64%,–
CN1c2ccc(C=O)c3c(C=O)ccc(c23)N(C)C1(C)C,–,10 µM (active)
COc1cc([C@H]2[C@@H]3C(=O)N(c4ccc(F)cc4)C(=O)[C@H]3ON2c2ccccc2)ccc1O,7.28%,–
CC(NCc1ccccc1OC1CCCC1)c1ccccc1 (stereo not given),–,7.94 µM (active)

SMILES,"activity change, negative = inhibition",Potency
COc1ccc(CNC(=O)c2cc3c(=O)[nH]c4ccc(C)cc4c3s2)c(OC)c1,-18.7% [at 46.1 µM],–
CC1CN(C(=S)SCC(=O)c2ccccc2)CC(C)O1 (stereo not given),-3.47%,–
O=C1c2cccc3cccc(c23)C(=O)N1CCCCCc1n[nH]c(=S)o1,-2.52% [at 46.1 µM],–
Cc1ccc(-c2cc(C(=O)N/N=C/C=C/c3ccco3)c3ccccc3n2)cc1C,–,2.51 µM (active)
COc1ccc(C(=O)Nc2ccc(S(=O)(=O)NC(C)C)cc2)cc1,-1.9%,–
Cc1ccc(-c2csc(NC(=O)Cc3cccs3)n2)cc1C,-8.89%,–
CCN1CCN(Cc2c(O)ccc3oc(C)c(C(=O)Nc4ccc(C)cc4C)c23)CC1,10.7% [at 46.1 µM],–
CC(C)CC1C(=O)N(Cc2cn(Cc3ccco3)nn2)CCS(=O)(=O)N1Cc1ccc(-c2ccc(Cl)c(Cl)c2)cc1 (stereo not given),–,25 µM (active)
CCOCCCN1C(=O)C2C(C(=O)Nc3ccc(OCC)cc3)C3C=CC2(O3)C1C(=O)NC1CCCCC1 (stereo not given),-0.0854% [at 46.1 µM],–
Cn1c(CNC(=O)C(C)(C)C)nc2ccccc21,10.6%,–
NC(=O)c1cc2ccccc2o/c1=N/NC(=O)c1cccc(F)c1,-5.08% [at 46.1 µM],–
CSc1ccc(/C=N\NC(=O)COc2ccc(Cl)cc2Br)cc1,-19%,–
CC1CCN(C(=O)CCc2nnc3ccc(NCc4ccco4)nn23)CC1,–,3.16 µM (active)
CC(C)CC(=O)Nc1ccc(Cc2ccncc2)cc1,7.63% [at 46.1 µM],–
NC(N)=N/N=C/c1ccc(OCc2ccc(Cl)cc2Cl)cc1,–,10.3 µM (active)
CCN(CC)CCCC(C)n1c2nc(=O)[nH]c(=O)c-2nc2cc(Cl)ccc21 (stereo not given),–,5.62 µM (active)
C=CCn1c(C)cc(C2=NNC(=NCC)SC2)c1C,–,1.16 µM (active)
COc1ccc2c(c1O)-c1cccc3c1[C@@H](C2)N(C)CC3,–,1 µM (active)
CC12CCCCC1=CC(=O)CC2 (stereo not given),8.83%,–
O=C(Nc1ccc(S(=O)(=O)N2CCCCCC2)cc1)c1c(F)cccc1F,-9.13%,–
O=[N+]([O-])c1ccc2oc(-c3cccc(O)c3)nc2c1,-25.3%,–
